FLuc counter: qHTS profiling assay for firefly luciferase inhibitor/activator using purifed enzyme and Km concentrations of substrates (counterscreen for miR-21 project). Luciferin 4-monooxygenase (Photinus pyralis), P08659. purified FLuc, Km substrates, luminescence inhibition. Potency, µM (highest dose often 57.5 µM), for the others: at the top dose activity change, negative = inhibition, actives largely listed as inhibitors. 360,000 compounds, 6.9% hits;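 also: plate controls were vehicle for no effect and reference inhibitor for full effect; nearly all actives have a fitted effect of over 55% in size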
Target sequence (P08659 whole entry, looked up): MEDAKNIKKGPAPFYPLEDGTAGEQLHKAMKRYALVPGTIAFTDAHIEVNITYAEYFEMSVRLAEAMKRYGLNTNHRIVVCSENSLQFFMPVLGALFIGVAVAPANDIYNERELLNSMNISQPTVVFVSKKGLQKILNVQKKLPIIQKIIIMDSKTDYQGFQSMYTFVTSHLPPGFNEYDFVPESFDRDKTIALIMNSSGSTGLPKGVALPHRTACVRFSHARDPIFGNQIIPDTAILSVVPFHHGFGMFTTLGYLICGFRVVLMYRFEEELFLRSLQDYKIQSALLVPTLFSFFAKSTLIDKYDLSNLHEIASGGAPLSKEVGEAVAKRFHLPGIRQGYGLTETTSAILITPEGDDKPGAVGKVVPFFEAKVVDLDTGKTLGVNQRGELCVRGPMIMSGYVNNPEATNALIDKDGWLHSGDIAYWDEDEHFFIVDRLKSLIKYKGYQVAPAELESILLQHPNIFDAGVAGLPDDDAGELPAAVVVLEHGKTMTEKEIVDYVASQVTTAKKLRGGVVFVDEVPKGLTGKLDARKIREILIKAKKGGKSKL
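Purified P. pyralis luciferase, 10 nM final, with Km-level 10 uM D-luciferin and 10 uM ATP in 50 mM Tris acetate pH 7.5, 10 mM Mg acetate, 0.01% Tween-20, 0.05% BSA; 6-point qHTS titration about 60 µM downward; luminescence read.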
ELG1 genotox: qHTS screen for small molecules that induce genotoxicity in human embryonic kidney (HEK293T) cells expressing luciferase-tagged ELG1 | HEK293T ELG1-luciferase reporter, luminescence, 16 h | Potency, µM (series often up to 46 µM), without a hit: at the top dose activity change, positive = activation, usual class: activators | 330,000 compounds, 1.3% hits; also: % of control where 0% means no effect; nearly all actives have a fitted effect of over 60% in size
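After overnight (16 hr) compound treatment at 37 °C, ELG1-luciferase HEK293T cells were lysed with ONE-Glo; luminescence quantified 30 min later at room temperature.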
NPC1 promoter act: qHTS Assay for NPC1 Promoter Activators; 320,000 compounds, 2.4% hits; Potency, µM (top dose mostly 9.22 µM), without a hit: at the top dose activation, usual class: activators; AID 485313, 2010; Huh7 NPC1 promoter luciferase reporter, 24 h; also: % of control where 0% means no effect; nearly all actives have a fitted effect of over 60% in size
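Luminescence read-out of NPC1 promoter-driven luciferase in stably transfected Huh7 cells; compounds delivered in DMSO and left 24 h at 37C, 5% CO2, qHTS titration format.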
KinaseGlo FLuc: Counterscreen for Luciferase (Kinase-Glo TM) Inhibition | Luciferin 4-monooxygenase (Photuris pensylvanica), Q27757 | Kinase-Glo luciferase, ATP luminescence, 8 min | Potency, µM (highest dose often 38.3 µM), for inactives: top-dose activity change, negative = inhibition, hits mostly inhibitors | 200,000 compounds, 0.28% hits; also: % is scaled to controls: 0 for no effect and ±100 for the full control effect; nearly all actives have a fitted effect of over 60% in size
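Compound is pinned into ATP-containing buffer (10 uM ATP, imidazole pH 7.2, 7 mM MgCl2). Kinase-Glo luciferase reagent is then added. Light output is recorded following an 8-min room-temperature incubation.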
Rab9 promoter act: qHTS Assay for Rab9 Promoter Activators | Huh7 Rab9 promoter-luciferase reporter, luminescence, 24 h | Potency, µM (doses to about 9.22 µM), for inactives: at the highest dose activation, negative = inhibition, actives largely listed as activators | 320,000 compounds, 2.8% hits | AID 485297, 2010; also: % of control where 0% means no effect; nearly all actives have a fitted effect of over 60% in size
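Cell-based reporter: Huh7 stable for Rab9 promoter-driven luciferase, plated in reduced-serum medium with 10% FBS at 1500 cells/well, compound-treated 24 h at 37 °C, luminescence read after 10 min reagent.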
SMN2 splice up: qHTS Assay for Enhancers of SMN2 Splice Variant Expression; HEK293 SMN2-luciferase splicing reporter, luminescence, 30-36 h; Potency, µM (doses to about 46.1 µM), inactives show at the top dose activity change, positive = activation, actives largely listed as activators; 210,000 compounds, 2.8% hits; also: % of control where 0% means no effect; nearly all actives have a fitted effect of over 55% in size
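qHTS luciferase splicing reporter: luminescence rises when SMN2 exon 7 is included in transfected HEK293 cells. Compound exposure lasted 30-36 h at 37C, with 4.5 mM final sodium butyrate as control, followed by a ONE-Glo read.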
Starred values were filed as active, the others as inactive; [ ] = dose if it differs, or a comment. In the library only some 7.3% were active in any assay of this set; here they are far more common. Calls follow the shape of the dose curve; as a rule, active = well fitted curve in the direction sought with a large enough effect; inconclusive = small, poorly fitted or top-dose-only effect, or another doubt; inactive = no such curve, though single readings can be large; an effect the other way counts as inactive or inconclusive. Potency is read from the fitted curve at half-maximal effect.

What do the screens show for `COCC1CCN(Cc2nc(-c3ccc4c(c3)OCO4)no2)C1` (configuration not stated)?
FLuc counter: inconclusive; ELG1 genotox: inconclusive; NPC1 promoter act: inconclusive; KinaseGlo FLuc: 1%; Rab9 promoter act: 2.8µM*

Results for N#Cc1cccc(N=c2ssnc2Cl)c1 ?
FLuc counter: 19µM*; ELG1 genotox: 0%; NPC1 promoter act: 1%; KinaseGlo FLuc: -7%; Rab9 promoter act: -4%; SMN2 splice up: -18%

How did Cc1ccc2[nH]c(=O)c3cc(C(=O)N(C)c4ccc(Br)cc4)sc3c2c1 do in these assays?
FLuc counter: 1%; SMN2 splice up: 12%

How did CCN1CCN(C(=O)c2ccc(CSc3ccc(C)cc3)cc2)CC1 do in these assays?
FLuc counter: -11%; ELG1 genotox: -8%; NPC1 promoter act: 1%; KinaseGlo FLuc: -4%; Rab9 promoter act: -6%; SMN2 splice up: -43%

What do the screens show for `CC(=O)c1sc(N/N=C\c2ccccc2O)nc1C`?
FLuc counter: 3.4µM*; ELG1 genotox: 6.5µM*; NPC1 promoter act: inconclusive; KinaseGlo FLuc: -5%; Rab9 promoter act: inconclusive; SMN2 splice up: inconclusive

What do the screens show for `COc1ccc(-c2nc(SCC(=O)NC3CCCC3)c(-c3ccc(F)cc3)[nH]2)cc1OC`?
FLuc counter: inconclusive; SMN2 splice up: 3%

Results for O=C(Nc1ccc(N2CCCCC2)cc1)c1ccccc1 ?
FLuc counter: 1.9µM*; ELG1 genotox: inconclusive; NPC1 promoter act: 0.4µM*; KinaseGlo FLuc: inconclusive; Rab9 promoter act: 0.28µM*; SMN2 splice up: 1.4µM*

How did COc1ccc(OC)c(NC(=O)Nc2cccc3ccccc23)c1 do in these assays?
FLuc counter: 4%; ELG1 genotox: 6%; NPC1 promoter act: -2%; KinaseGlo FLuc: 2%; Rab9 promoter act: -2%; SMN2 splice up: -17%

How did C=C(C)COc1ccc2c(C)c(CC(=O)OC)c(=O)oc2c1C do in these assays?
FLuc counter: 9.5µM*; ELG1 genotox: 9.2µM*; NPC1 promoter act: inconclusive; KinaseGlo FLuc: -2%; Rab9 promoter act: inconclusive; SMN2 splice up: -36%

What do the screens show for `CNC(=O)Nc1ccc(C2SCCS2)cc1`?
FLuc counter: 17µM*; ELG1 genotox: 9%; NPC1 promoter act: 18%; Rab9 promoter act: 4%

Results for Cc1ccc(N2CCN(C(=O)N3CCOCC3)CC2)cc1C ?
FLuc counter: -1%; ELG1 genotox: 1%; NPC1 promoter act: -1%; KinaseGlo FLuc: 3%; Rab9 promoter act: 0%

How did Cc1ccc2nc(-c3ccc(S(=O)(=O)N4CCOCC4)cc3)cn2c1 do in these assays?
FLuc counter: -10%; ELG1 genotox: 23µM*; NPC1 promoter act: 2%; KinaseGlo FLuc: 2%; Rab9 promoter act: 15%; SMN2 splice up: 5%

How did NC(=O)c1ccccc1N/C=C/C(=O)c1ccccc1 do in these assays?
FLuc counter: 0.85µM*; ELG1 genotox: 0.92µM*; NPC1 promoter act: 0.56µM*; KinaseGlo FLuc: 11µM*; Rab9 promoter act: 0.56µM*; SMN2 splice up: 7.1µM*

Results for C/C(=N\Nc1nncc2ccccc12)c1cccc(OC(F)F)c1 ?
FLuc counter: 1.1µM*; ELG1 genotox: 2.9µM*; NPC1 promoter act: 1µM*; Rab9 promoter act: 1.1µM*

Results for COc1cc(C(=O)N/N=C/c2cn(Cc3cccc(F)c3)c3ccccc23)ccc1O ?
FLuc counter: inconclusive; ELG1 genotox: 0%; NPC1 promoter act: -3%; Rab9 promoter act: 1%

How did COc1ccc(C2=Nn3c(nnc3-c3ccncc3)SC2)cc1OC do in these assays?
FLuc counter: 1%; ELG1 genotox: 15%; NPC1 promoter act: -3%; KinaseGlo FLuc: -2%; Rab9 promoter act: -5%; SMN2 splice up: 10µM*

What do the screens show for `CCCn1c(-c2ccc(OC)cc2)nc2ccccc21`?
FLuc counter: inconclusive; ELG1 genotox: -2%; NPC1 promoter act: -2%; KinaseGlo FLuc: -5%; Rab9 promoter act: -5%; SMN2 splice up: -6%

What do the screens show for `O=c1cc(N2CCN(c3cccc(Cl)c3)CC2)[nH]c(=O)n1C1CCCCC1`?
FLuc counter: 0%; ELG1 genotox: inconclusive; NPC1 promoter act: 3%; KinaseGlo FLuc: 0%; Rab9 promoter act: -33%; SMN2 splice up: 7.9µM*

How did Cc1cc(C(=O)COC(=O)c2ccc(N)c([N+](=O)[O-])c2)c(C)n1Cc1ccc2c(c1)OCO2 do in these assays?
FLuc counter: inconclusive; ELG1 genotox: 7%; NPC1 promoter act: 26%; Rab9 promoter act: 3%

What do the screens show for `CCN(CC)c1cc(C)nc2nc(-c3ccc(C)cc3)nn12`?
FLuc counter: inconclusive; SMN2 splice up: -2%
